Screens: PubChem BioAssay, The Scripps Research Institute Molecular Screening Center
GPR151 ag – activates the human receptor GPR151; PathHunter beta-arrestin GPR151 cells, luminescence; 650,000 tested, 1% active; Q8TDV0; activation, % at 11.2 µM; in the data active means activation above about 4.9%
MITF primary – blocks human microphthalmia-associated transcription factor; O75030; AlphaScreen MITF homodimerization, bead proximity signal; inhibition, % at 2.6 µM; 650,000 tested, 0.91% active; in the data active means inhibition above about 50%
FBW7 activator – activators of human E3 ligase FBW7 | 650,000 tested, 0.13% active | AlphaScreen FBW7–phospho-cyclin E peptide binding, activator screen | Q969H0 | normalized activity (activation), % at 26.1 µM | AID 1259310; in the data active means normalized activity above about 1.9%;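 further: purified mutant Fbw7 with reduced substrate affinity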
TEAD-YAP block – TEAD-YAP interaction inhibition. HEK-TIYL cells, TEAD-Gal4/YAP UAS-luciferase luminescence. inhibition, % at 9.12 µM. 640,000 tested, 1.4% active. AID 1259422; in the data active means inhibition above about 32%
GPR151 confirm – human GPR151 activation, confirmation screen | shares compounds with GPR151 ag | GPR151 PathHunter beta-arrestin cells, luminescence, 90 min; % of EA-reagent control over plate median | activation, % at 11.2 µM | 6,700 tested, under 10 active | AID 1508609;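 active means mean percent activation across replicates above the confirmation screen cutoff of 4.91%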
GPR119 ag – activates human GPR119 in a GPR151 counter-screen | activation, % at 11.2 µM | GPR119 PathHunter beta-arrestin cells, luminescence, 90 min; 0 = compound-well median, 100 = enzyme-acceptor control | AID 1508611 | 6,700 tested, 0.3% active | shares compounds with GPR151 ag;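 active means mean percent activation in the counterscreen above 29.09%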;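 further: counterscreen on off-target GPR119 to flag nonselective hits from the GPR151 activator screen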
Target sequence (Q8TDV5 whole entry, looked up): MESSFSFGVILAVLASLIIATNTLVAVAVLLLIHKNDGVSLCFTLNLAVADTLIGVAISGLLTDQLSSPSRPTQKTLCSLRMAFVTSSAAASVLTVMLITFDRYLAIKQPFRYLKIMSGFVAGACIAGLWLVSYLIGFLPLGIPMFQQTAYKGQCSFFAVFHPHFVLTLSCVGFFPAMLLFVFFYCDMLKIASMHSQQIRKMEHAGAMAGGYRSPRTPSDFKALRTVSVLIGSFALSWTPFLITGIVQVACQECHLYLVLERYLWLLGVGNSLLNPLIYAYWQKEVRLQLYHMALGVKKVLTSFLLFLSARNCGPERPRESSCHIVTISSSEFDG
Each line names hits and unclear results; the compound was inactive in the other large screens (follow-up assays come after a bar, where shown); ! = not confirmed by another sample. Only some compounds are listed: those with a hit (about 3.5% of all), similar ones and a draw of the others.

CCNC(=O)c1sc2cc(C)ccc2c1Cl	GPR151 ag 6.4 | GPR151 confirm inactive | GPR119 ag inactive
O=c1ccn(C2OC(COc3ccc([N+](=O)[O-])cc3)C(O)C2O)c(=O)[nH]1 (centres undefined)	none
OC(c1ccccc1)c1ccccn1 (centres undefined)	none
COc1cc(CN2CCN(c3ccccc3Cl)CC2)cc2c1OCO2	GPR151 ag 5.5 | GPR151 confirm inactive | GPR119 ag inactive
CCOc1ccc(NC2SC(=O)NC2=O)cc1 (centres undefined)	GPR151 ag 5.0 | GPR151 confirm inactive | GPR119 ag inactive
CN(C)CCCN(Cc1ccc2c(c1)OCO2)C(=O)NC1CCCCC1	GPR151 ag 5.2 | GPR151 confirm inactive | GPR119 ag inactive
CCOC(=O)C1=C(C)OC(N)=C(C#N)C1c1ccccc1C(F)(F)F (centres undefined)	GPR151 ag 7.1 | GPR151 confirm inactive | GPR119 ag inactive
Cc1[nH]c2ccccc2c1C1CC(=O)NC1=O (centres undefined)	none
COc1ccc(NC2=C(C(C)=O)C(c3ccc(N(C)C)cc3)C(C(C)=O)C(C)(O)C2)cc1 (centres undefined)	GPR151 ag 13 | GPR151 confirm inactive | GPR119 ag inactive
Cc1nc(SCC(=O)NC(=O)NCc2ccco2)c2c(-c3cccs3)csc2n1	GPR151 ag 5.0 | GPR151 confirm inactive | GPR119 ag inactive
C=CCOC(=O)/C(C#N)=C/c1ccc(OCC(=O)O)cc1	none
CCOC(=O)C(C)Sc1nnc(NC(=O)c2c(F)cccc2Cl)s1 (centres undefined)	GPR151 ag 5.0 | GPR151 confirm inactive | GPR119 ag inactive
COc1cc(/C=C2\SC(N3CCCC3)=NC2=O)ccc1O	none
O=C(CNC(=O)c1cccs1)OCc1c(Cl)cccc1Cl	GPR151 ag 5.4 | GPR151 confirm inactive | GPR119 ag inactive
Cc1ccnc(SCC(=O)N2CCc3ccccc32)n1	GPR151 ag 5.4 | GPR151 confirm inactive | GPR119 ag inactive
COc1cc(/C=C/C(=O)Nc2ccccc2NC(=O)c2ccccc2C)cc(OC)c1OC	none
CCOc1ccc(CC(=O)Nc2ccc(I)cc2)cc1OCC	GPR151 ag 6.0 | GPR151 confirm inactive | GPR119 ag inactive
O=C(O)COc1ccc(NC(=O)COc2ccc(Cl)cc2)cc1	none
O=C(NCC(=O)N1CCN(c2ccccc2)CC1)c1c(F)cccc1F	GPR151 ag 6.0 | GPR151 confirm inactive | GPR119 ag inactive
O=C(CCCn1cnc(-c2ccccc2)cc1=O)NCCc1csc(-c2ccccc2)n1	GPR151 ag 9.2 | GPR151 confirm inactive | GPR119 ag inactive
CC(C)C[C@@H]1NC(=O)[C@@H]2C[C@H](NCc3ccc(C(C)C)cc3)CN2C1=O	none
CC(C)CCNC(=O)C(Cc1ccccc1)NS(=O)(=O)c1ccc(F)cc1 (centres undefined)	GPR151 ag 4.9 | GPR151 confirm inactive | GPR119 ag inactive
CCOC(=O)C1CCN(C(=O)Nc2ccc(Cl)cc2Cl)CC1	GPR151 ag 5.4 | GPR151 confirm inactive | GPR119 ag inactive
COc1ccc(OC)c(S(=O)(=O)N2CCN(CC(=O)c3ccco3)CC2)c1	GPR151 ag 6.8 | GPR151 confirm inactive | GPR119 ag inactive
COc1cccc(-n2nnc3c(N4CCN(S(=O)(=O)c5cc(F)ccc5F)CC4)ncnc32)c1	GPR151 ag 6.0 | GPR151 confirm inactive | GPR119 ag inactive
Cc1ccc(Nc2nc(CSc3nnnn3C)cs2)cc1	none
Cc1nn2cnc3sc4c(c3c2nc1=O)CCC(C(C)(C)C)C4 (centres undefined)	GPR151 ag 7.0 | GPR151 confirm inactive | GPR119 ag inactive
O=C(Nc1ccnn1C1CCN(Cc2ccccc2F)CC1)C1CCCC1	GPR151 ag 5.3 | GPR151 confirm inactive | GPR119 ag inactive
CCOC(=O)c1cccc(NSc2ccccc2[N+](=O)[O-])c1	none
COC(=O)c1sccc1NC(=S)Nc1ccc(OC)c(OC)c1	GPR151 ag 6.0 | GPR151 confirm inactive | GPR119 ag inactive
CCCn1c(SCC(=O)c2ccc(Br)cc2)nc2ccccc21	none
CCOc1ccc(/C=N/NC(=O)c2ccccn2)cc1OC	GPR151 ag 6.8 | GPR151 confirm inactive | GPR119 ag inactive
CCc1ccc(OCC(=O)Nc2cc(C)on2)cc1	none
CCOc1cc(C2C(C(=O)OC)=CN(C(C)C)C=C2C(=O)OC)cc(Br)c1O	GPR151 ag 7.2 | GPR151 confirm inactive | GPR119 ag inactive
CCCOc1ccc2oc(=O)c3c(c2c1)CCCN3C(=O)CN1CCCC1	GPR151 ag 5.4 | GPR151 confirm inactive | GPR119 ag inactive
CS(=O)(=O)N1CCN(c2ccccc2NC(=O)c2ccc([N+](=O)[O-])o2)CC1	none
COc1ccccc1C1(CC(=O)N2CCCC(C)C2)CC(=O)N(C2CCCC2)C1=O (centres undefined)	none
CC(=O)CN1CCC(n2nnc3cc(C(F)(F)F)ccc32)CC1	none
CCOCCCNC(=O)c1c(N)n(CCc2ccccc2)c2nc3ccccc3nc12	none
COc1cc(/C=C2\N=C(c3ccccc3F)OC2=O)cc(Br)c1OC(C)=O	none
O=C(Nc1ccncc1)NC1CC(=O)N(c2ccc(Cl)cc2)C1 (centres undefined)	none
COc1cc(Br)cc2c1OC(c1ccc3c(c1)OCO3)C([N+](=O)[O-])=C2 (centres undefined)	none
O=C(NC(=S)NNc1ccccc1)c1cc2ccccc2oc1=O	GPR151 ag 5.5 | GPR151 confirm inactive | GPR119 ag inactive
Cn1c(=O)c(=O)n(C)c2cc(S(=O)(=O)CCC(=O)NCc3ccccc3)ccc21	GPR151 ag 6.1 | GPR151 confirm inactive | GPR119 ag inactive
COc1ccccc1C1CN(Cc2ccc(CO)o2)Cc2ccccc2O1 (centres undefined)	none
OCCNCCCOc1cccc(Cl)c1Cl	GPR151 ag 5.5!, TEAD-YAP block 69.9 | GPR151 confirm inactive | GPR119 ag inactive
CCN(CC)S(=O)(=O)c1ccc(OC)c(NC(=O)c2n[nH]c(=O)c3ccccc23)c1	none
CC(c1ccccc1)N1C(=O)C2C(C(=O)Nc3ccc(Cl)cc3)C3C=CC2(O3)C1C(=O)NC1CCCCC1 (centres undefined)	GPR151 ag 5.2 | GPR151 confirm inactive | GPR119 ag inactive
OCC1CCCN1c1cc(Nc2ccc(N3CCOCC3)cc2)ncn1 (centres undefined)	none
C=CCOC(=O)C1=C(C)NC2=C(C(=O)CC(C)(C)C2)C1c1cc(OC)c(OC)cc1[N+](=O)[O-] (centres undefined)	none
CCOC(=O)N1CCN(c2csc3ccc(F)cc3c2=O)CC1	none
O=C(Cn1ccn(-c2cccc(Cl)c2)c(=O)c1=O)c1ccc(F)cc1	none
COCCCN1C(=O)C2C(C(=O)Nc3cccc(SC)c3)C3C=CC2(O3)C1C(=O)NC1CCCCC1 (centres undefined)	GPR151 ag 5.8 | GPR151 confirm inactive | GPR119 ag inactive
COc1cc(Nc2nc(NCc3cccc(C(F)(F)F)c3)c3ncn(-c4ccccc4)c3n2)cc(OC)c1OC	none
CCOC(=O)C1=C(C)OC(N)=C(C#N)C1c1ccc(OC)c(OC)c1 (centres undefined)	none
COc1cc(/C=c2\sc3nc(-c4ccccc4OC(C)=O)nn3c2=O)ccc1OCc1ccccc1	none
